# From PubChem BioAssay (Tox21)
# Results filed as inconclusive are left out. A number with no mark means an inactive call. Activity calls are given as the source filed them. Unless noted, calls come from the whole dose curve.
# Test system: not listed separately
# Experiment: p53 small molecule agonists, cell-based qHTS assay: qHTS cell viability counter screen (AID 1963581); note: nearly all actives have a fitted effect of over 45% in size
# Conditions: p53RE-bla HCT-116 viability, ATP luminescence, 16 h; series mostly up to 66 µM; activity change, negative = cytotoxicity: at the top concentration
# Method in brief: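 p53RE-bla HCT-116 cells, compounds added 5 h after plating and incubated 16 h at 37 C. Cytotoxicity measured in the same wells as intracellular ATP by CellTiter-Glo luminescence after 30 min at room temperature.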
# % is set by controls: 0 for no effect and ±100 for the full control effect; potency is the fitted concentration of half-maximal effect.
SMILES,"activity change, negative = cytotoxicity",Potency
O=c1[nH]c2ccccc2n1CCCN1CCC(n2c(=O)[nH]c3cc(Cl)ccc32)CC1,6.39% [at 30.3 µM],–
CCCN(CCC)CCc1c[nH]c2ccccc12,9.1%,–
CCOC(=O)C(SP(=S)(OC)OC)c1ccccc1 (configuration not stated),1.59%,–
CCOP(=S)(OCC)SCS(=O)(=O)C(C)(C)C,-2.84%,–
O=NN(CCO)CCO,10.9%,–
CC1CCC(C(C)C)C(OC(=O)c2ccccc2N)C1 (configuration not stated),–,31.9 µM (active)
Cc1ccn2nc(S(=O)(=O)Nc3c(F)cccc3F)nc2n1,8.23%,–
O=[N+]([O-])c1ccc(Cl)c(Cl)c1Cl,-12.5%,–
CCOP(=S)(Oc1cnc(C(C)(C)C)nc1)OC(C)C (configuration not stated),15.5%,–
O=C1c2ccccc2C(=O)c2ccccc21,5.09% [at 13.5 µM],–
CCCCN(N=O)C(=N)N[N+](=O)[O-],6.84%,–
CCNC(=O)NC(=O)/C(C#N)=N/OC,-1.52%,–
CCOc1nc(C(Cl)(Cl)Cl)ns1,-2.69%,–
CC(=O)[O-].CC(=O)[O-].[Hg+2],–,7.25 µM (active)
O=CCCl,-1.93%,–
ClC1=C(Cl)[C@]2(Cl)[C@@H]3[C@@H]4C[C@@H]([C@H]5O[C@@H]45)[C@@H]3[C@@]1(Cl)C2(Cl)Cl,2.87%,–
CCCCOC(=O)c1ccccc1N,1.56%,–
Nc1cc(Cl)ccc1Cl,0%,–
CCCN1CCC[C@@H]2Cc3nc(N)ncc3C[C@H]21,28.7% [at 30.3 µM],–
CNC(=O)Oc1cccc(C(C)C)c1,8.82%,–
CC(=O)OC(c1ccccc1)C(Cl)(Cl)Cl (configuration not stated),-9.07%,–
CC(C)C(Nc1ccc(C(F)(F)F)cc1Cl)C(=O)OC(C#N)c1cccc(Oc2ccccc2)c1 (configuration not stated),-14.7%,–
Oc1ccc2[nH]cc(CCCCN3CC=C(c4ccccc4)CC3)c2c1,-10.8% [at 30.3 µM],–
NC(=O)CI,9.84%,–
CCN(CC)c1nc(C)cc(OP(=S)(OC)OC)n1,16.6%,–
COC(=O)C(C)N(C(=O)Cc1ccccc1)c1c(C)cccc1C (configuration not stated),27.4%,–

# Test system: not listed separately
# Experiment: p53 small molecule agonists, cell-based qHTS assay (AID 1963582; active = well fitted activation curve with a large enough effect in the signal ratio in the repeat runs, not every such curve was filed as active; the % refers to the signal ratio)
# Conditions: HCT-116 p53RE-bla reporter, beta-lactamase FRET ratio, 16 h; series mostly up to 66 µM; activation: at the top concentration
# Method in brief: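 p53RE-bla reporter cells, compounds added in DMSO after 5 h plating, incubated 16 h at 37 C. Beta-lactamase read via 2 h room-temperature LiveBLAzer B/G FRET substrate, fluorescence intensity.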
SMILES,activation,Potency
CCCN(CCC)CCc1c[nH]c2ccccc12,0.566%,–
CCOC(=O)C(SP(=S)(OC)OC)c1ccccc1 (configuration not stated),-1.57%,–
CCOP(=S)(OCC)SCS(=O)(=O)C(C)(C)C,0.496%,–
O=NN(CCO)CCO,0.157%,–
c1coc(-c2nc3ccccc3[nH]2)c1,-0.0824%,–
O=[N+]([O-])c1ccc(Cl)c(Cl)c1Cl,-0.0431%,–
CCOP(=S)(Oc1cnc(C(C)(C)C)nc1)OC(C)C (configuration not stated),-4.57%,–
O=C1c2ccccc2C(=O)c2ccccc21,-1.94% [at 13.5 µM],–
C[C@H](N)[C@H](O)c1ccc(O)c(O)c1,4.15% [at 30.3 µM],–
CCCCN(N=O)C(=N)N[N+](=O)[O-],–,37.1 µM (active)
CCOc1nc(C(Cl)(Cl)Cl)ns1,3.78%,–
O=CCCl,-0.0334%,–
Nc1cc(Cl)ccc1Cl,0.929%,–
CCCN1CCC[C@@H]2Cc3nc(N)ncc3C[C@H]21,3.51% [at 30.3 µM],–
CC(=O)OC(c1ccccc1)C(Cl)(Cl)Cl (configuration not stated),0.273%,–
Oc1ccc2[nH]cc(CCCCN3CC=C(c4ccccc4)CC3)c2c1,-2.23% [at 30.3 µM],–
NC(=O)CI,-3.19%,–
CCN(CC)c1nc(C)cc(OP(=S)(OC)OC)n1,-0.0936%,–

# Target: 5-hydroxytryptamine receptor 2A (Homo sapiens) (UniProt P28223)
# Experiment: 5-hydroxytryptamine receptor 2A (HTR2A) small molecule antagonists, cell-based qHTS assay (AID 1963586); note: nearly all actives have a fitted effect of over 45% in size
# Conditions: HTR2A-CHO cells, DOI-induced calcium flux, fluorescence; series mostly up to 61.5 µM; activity, negative = inhibition: at the top concentration
# Method in brief: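 Antagonist-mode intracellular calcium assay: DOI (4 nM) added after 5 min compound pre-incubation at room temperature to dye-loaded HTR2A-CHO cells. Fluorescence followed for 3 min, sampled every second.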
# Chain of 5-hydroxytryptamine receptor 2A (Homo sapiens) (P28223 whole entry, looked up): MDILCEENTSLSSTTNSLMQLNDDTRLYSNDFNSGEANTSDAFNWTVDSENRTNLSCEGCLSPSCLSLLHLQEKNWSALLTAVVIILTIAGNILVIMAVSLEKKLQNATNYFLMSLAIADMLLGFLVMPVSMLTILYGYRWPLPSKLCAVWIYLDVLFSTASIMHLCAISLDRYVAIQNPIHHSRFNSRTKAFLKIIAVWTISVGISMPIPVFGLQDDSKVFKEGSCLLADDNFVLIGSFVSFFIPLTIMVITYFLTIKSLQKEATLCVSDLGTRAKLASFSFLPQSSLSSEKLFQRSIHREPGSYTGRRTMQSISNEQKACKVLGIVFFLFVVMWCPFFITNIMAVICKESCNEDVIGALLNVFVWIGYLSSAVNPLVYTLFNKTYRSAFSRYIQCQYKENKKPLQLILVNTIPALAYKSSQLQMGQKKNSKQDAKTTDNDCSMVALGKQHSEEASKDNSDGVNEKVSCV
SMILES,"activity, negative = inhibition",Potency
CCC(C)c1cc([N+](=O)[O-])cc([N+](=O)[O-])c1OC(=O)C=C(C)C (configuration not stated),-21.2%,–
CCCN(CCC)CCc1c[nH]c2ccccc12,–,0.0131 µM (active)
CCOC(=O)C(SP(=S)(OC)OC)c1ccccc1 (configuration not stated),-3.65%,–
CCOP(=S)(OCC)SCS(=O)(=O)C(C)(C)C,-15.2%,–
c1coc(-c2nc3ccccc3[nH]2)c1,-0.549%,–
Cc1ccn2nc(S(=O)(=O)Nc3c(F)cccc3F)nc2n1,-0.959%,–
O=[N+]([O-])c1ccc(Cl)c(Cl)c1Cl,-18.9%,–
CCOP(=S)(Oc1cnc(C(C)(C)C)nc1)OC(C)C (configuration not stated),24.4%,–
CCN(CC)C(=S)[S-].CCN(CC)C(=S)[S-].[Zn+2],5.03%,–
CCCCN(N=O)C(=N)N[N+](=O)[O-],-2.28%,–
IC(I)=C(I)I,-15.9%,–
CON(C)C(=O)Nc1ccc(Br)c(Cl)c1,21.4%,–
CCC1(C2=NCCN2)Cc2ccccc2O1 (configuration not stated),-3.92% [at 28.5 µM],–
C=CC(=O)OCC(COC(=O)C=C)(COC(=O)C=C)COC(=O)C=C,33.9%,–
CCNC(=O)NC(=O)/C(C#N)=N/OC,17.7%,–
CCOc1nc(C(Cl)(Cl)Cl)ns1,-5.42%,–
CC(=O)[O-].CC(=O)[O-].[Hg+2],-18.1%,–
CCCCOC(=O)c1ccccc1N,3.49%,–
CCCN1CCC[C@@H]2Cc3nc(N)ncc3C[C@H]21,-7.31% [at 28.5 µM],–
CNC(=O)Oc1cccc(C(C)C)c1,-4.59%,–
C[CH2][Hg][N]1C(=O)C2C(C1=O)C1(Cl)C(Cl)=C(Cl)C2(Cl)C1(Cl)Cl (configuration not stated),14.2% [at 12.7 µM],–
Oc1ccc2[nH]cc(CCCCN3CC=C(c4ccccc4)CC3)c2c1,–,0.818 µM (active)
CC(=O)[O-].CC(=O)[O-].O.O.[Cd+2],11.7%,–
NC(=O)CI,13%,–
CCN(CC)c1nc(C)cc(OP(=S)(OC)OC)n1,0.952%,–
COC(=O)C(C)N(C(=O)Cc1ccccc1)c1c(C)cccc1C (configuration not stated),5.49%,–
CCCSP(=O)(OCC)SCCC,27.1%,–
OCCBr,36.2%,–
